An excerpt weighted towards active compounds, which were near 9.3% of everything screened.
FMDV inh: antivirals against foot and mouth disease virus | FMDV antiviral cell-based qHTS | Potency, µM (highest dose often 57.9 µM), inactives show top-dose activity change, negative = inhibition, actives largely listed as inhibitors | 1.2% of 410,000 active | AID 1159524; calls by dose curve; tested in HEK293T cells; further: read-out not given here; potency means the concentration at half of the fitted maximal effect; nearly all actives have a fitted effect of over 45% in size
Vaccinia Venus: inhibitors of vaccinia virus (Venus reporter); AID 720580; 0.46% of 330,000 active; Potency, µM (highest dose often 36.5 µM), for the others: top-dose activity change, negative = inhibition, actives largely listed as inhibitors; Vaccinia virus Venus reporter expression, fluorescence; calls by dose curve; tested in A549 cells; further: potency means the concentration at half of the fitted maximal effect; nearly all actives have a fitted effect of over 30% in size
HCV inh: inhibitors of hepatitis C virus infection. Huh7.5.1 HCVcc-Cre infection, luciferase reporter, 44 h. AID 651820. 3.4% of 340,000 active. Potency, µM (highest dose often 41.8 µM), for the others: at the top dose activity change, negative = inhibition, actives largely listed as inhibitors; further: potency means the concentration at half of the fitted maximal effect
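Whole-lifecycle infectious HCVcc-Cre system; cells 1,000/well, compound then virus (~0.5 moi) added 4 h after plating, 44 h culture. Luciferase read 15 sec following 15 min substrate incubation, room temp.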
VACV mCherry inh: inhibitors of vaccinia virus infection (mCherry reporter signal) | Vaccinia virus mCherry reporter infection, fluorescence | Potency, µM (top dose mostly 36.5 µM), inactives show top-dose activity change, negative = inhibition, actives largely listed as inhibitors | 0.63% of 310,000 active; calls by dose curve; tested in A549 cells; further: potency means the concentration at half of the fitted maximal effect; nearly all actives have a fitted effect of over 35% in size
Sm TGR block: blocks Schistosoma mansoni thioredoxin glutathione reductase; Q962Y6; purified TGR, DTNB reduction, TNB absorbance 405 nm; Potency, µM (titrated, usually from 114 µM), inactives show top-dose activity change, negative = inhibition, most hits filed as inhibitors; 3% of 360,000 active; AID 485364; further: potency means the concentration at half of the fitted maximal effect; nearly all actives have a fitted effect of over 60% in size
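TGR 20 nM + NADPH 100 uM (dispensed conc.), cpd preinc 15 min RT; start with NADPH (500 uM addition) then DTNB (15 mM addition). Kinetic TNB absorbance, 405 nm filter. Four-parameter Hill fit across titration.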
HCMV inh: human cytomegalovirus inhibition | 4.5% of 410,000 active | activity change, negative = inhibition, % at 57.5 µM | AID 1259415 | HFF cells, HCMV-luciferase reporter, 72 h; active compounds read low; in the data active means activity change below about -60%; inconclusive means no clear call, values can overlap the other calls; inactive means above about -39%
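Steps: HFFs plated, 16 h 37C; compounds added; HCMV-luciferase added to MOI 1 PFU/cell; 72 h 37C; OneGlo reagent, 5 min room temperature; luminescence read, normalized to controls.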
An asterisk follows results filed as active. Unless noted, the call rests on the fitted dose curve; in most records, active means well fitted curve in the direction sought with a large enough effect; inconclusive means small, poorly fitted or top-dose-only effect, or another doubt; inactive means no such curve, though single readings can be large; an effect the other way counts as inactive or inconclusive. On the % scale 0 is the no-effect control and ±100 the full control effect.

For CNC(=O)c1ccc2nc(-c3ccco3)c(-c3ccco3)nc2c1 the results were Vaccinia Venus 12% and VACV mCherry inh -10%.
Screening COC(=O)N/N=C/c1ccc([N+](=O)[O-])s1 returned FMDV inh -11%, Vaccinia Venus inconclusive, HCV inh inconclusive, VACV mCherry inh -20%, Sm TGR block -22% and HCMV inh -28.
Screening COc1ccc(-c2cc(-c3cc(C)ccc3O)[nH]n2)cc1 returned FMDV inh 14%, Vaccinia Venus inconclusive, HCV inh 3.5µM*, VACV mCherry inh 8.9µM*, Sm TGR block 20% and HCMV inh -35.
Screening CC1=Nc2cc(C(=O)NCCCOC(C)C)ccc2Sc2ccccc21 returned FMDV inh 8%, Vaccinia Venus -24%, HCV inh -10%, VACV mCherry inh -3%, Sm TGR block 0% and HCMV inh active.
For CCCCC(=O)NC(N1CCCCC1)C(Cl)(Cl)Cl (stereo unspecified) the results were FMDV inh -11%, Vaccinia Venus inconclusive, HCV inh 0%, Sm TGR block 11µM* and HCMV inh 34.
Screening CNc1ccc(Br)cc(C(=O)/C=C/c2cccc(OC)c2OC)c1=O returned FMDV inh 1%, HCV inh inconclusive, Sm TGR block 7.1µM* and HCMV inh -92*.
O=[N+]([O-])c1ccc(O)c(C=Nc2ccc3oc(Cc4ccc(Cl)cc4)nc3c2)c1 was read as Sm TGR block 50µM*.
For Cn1c(-c2ccsc2)cc2c(Nc3ccc(Oc4ccccc4)cc3)nccc21 the results were HCMV inh -89*.
Screening Cc1ccc(O)c(-c2cc(-c3ccccc3[N+](=O)[O-])[nH]n2)c1 returned FMDV inh 37%, Vaccinia Venus inconclusive, HCV inh -23%, VACV mCherry inh -28%, Sm TGR block -1% and HCMV inh -3.
`CCN(CC(=O)NCc1cccs1)CC(=O)Nc1cccc(S(N)(=O)=O)c1` gave FMDV inh -20%, HCV inh 11%, Sm TGR block -3% and HCMV inh 13.
For Cn1c(COc2ccccc2)nnc1SCc1nc2ccccc2[nH]1 the results were FMDV inh -4%, Vaccinia Venus -26%, HCV inh 6%, VACV mCherry inh -14%, Sm TGR block 4% and HCMV inh 10.
Screening O=C(NCCS(=O)(=O)N1CCN(c2cccc(Cl)c2)CC1)C1CC1 returned FMDV inh -12%, Vaccinia Venus -17%, HCV inh -18%, VACV mCherry inh inactive, Sm TGR block 5% and HCMV inh -12.
C(=N\Nc1nc2ccccc2s1)/c1ccccn1 was read as FMDV inh 3.5µM*, Vaccinia Venus inconclusive, HCV inh 1.8µM*, VACV mCherry inh 13µM*, Sm TGR block 2% and HCMV inh -97*.
For CC(C)c1ccccc1NC(=O)COC(=O)CCN1C(=O)/C(=C\C=C\c2ccccc2)SC1=S the results were FMDV inh inconclusive, Vaccinia Venus 12%, HCV inh 3%, VACV mCherry inh -3%, Sm TGR block -9% and HCMV inh -86*.
CCOC(=O)c1cccc(C2=CC(=O)C[C@H](c3ccc(OC)c(OC)c3)C2)c1 was read as FMDV inh 40µM*, Vaccinia Venus -20%, HCV inh 13µM*, VACV mCherry inh -13%, Sm TGR block -11% and HCMV inh 16.
O=S(=O)(Nc1cccc(CCc2ccccn2)c1)c1cc(Cl)ccc1Cl was read as FMDV inh inconclusive, Vaccinia Venus -18%, HCV inh -15%, VACV mCherry inh -4%, Sm TGR block 8% and HCMV inh 8.
`Cc1cc(C(=O)OCC(=O)Nc2ccc(F)cc2F)c(C)o1` gave FMDV inh 0%, Vaccinia Venus 0%, HCV inh inconclusive, VACV mCherry inh inactive, Sm TGR block 2% and HCMV inh 20.
Screening O=C(O)c1ccc(N2C(=O)CC(N3CCN(c4cccc(C(F)(F)F)c4)CC3)C2=O)cc1 (stereo unspecified) returned FMDV inh -15%, Vaccinia Venus -18%, HCV inh 21%, VACV mCherry inh inactive, Sm TGR block 89µM* and HCMV inh -14.
For CC(NC(=O)c1cc(Br)cs1)C1CCCO1 (stereo unspecified) the results were FMDV inh 4%, Vaccinia Venus -19%, HCV inh -12%, VACV mCherry inh -20%, Sm TGR block 0% and HCMV inh 56.
`CSc1ccc(CNc2cccc3ccccc23)cc1` gave Vaccinia Venus 20%, HCV inh inconclusive, VACV mCherry inh -6%, Sm TGR block 3% and HCMV inh -64*.
`CCSc1nnc2c(n1)OC(c1sccc1C)N(C(C)=O)c1ccccc1-2` (stereo unspecified) gave FMDV inh -16%, Vaccinia Venus -16%, VACV mCherry inh -21%, Sm TGR block -1% and HCMV inh -60*.
For O=c1cc(COc2ccccc2Cl)nc2scc(-c3ccccc3)n12 the results were FMDV inh -14%, Vaccinia Venus -15%, VACV mCherry inh -12%, Sm TGR block 9% and HCMV inh -88*.
Screening O=C(Nc1ccc(Cl)c(C(F)(F)F)c1)c1ccc2c(c1)CCN2S(=O)(=O)c1ccccc1 returned FMDV inh -19%, Vaccinia Venus inconclusive, VACV mCherry inh inconclusive, Sm TGR block 1% and HCMV inh -74*.
Screening CC(C)(COC(=O)C(c1ccccc1)c1ccccc1)CN1CCOCC1 returned FMDV inh -18%, Vaccinia Venus -7%, HCV inh 2%, VACV mCherry inh -14% and HCMV inh 8.
CNc1ccc2c3c(cccc13)C(=O)N(C)C2=O was read as FMDV inh -9%, Vaccinia Venus 340%, HCV inh inconclusive, VACV mCherry inh -21%, Sm TGR block -22% and HCMV inh 7.
Cc1ccc(C)c(N2CCN(c3ncnc4c3nc3n4CCCC3)CC2)c1 was read as FMDV inh inconclusive, Vaccinia Venus -5%, VACV mCherry inh -13%, Sm TGR block -1% and HCMV inh 48.
`COc1ccc(N2CCc3c(C)nc4c(OC)cccc4c32)cc1` gave FMDV inh 16%, Vaccinia Venus -12%, HCV inh inconclusive, VACV mCherry inh -14%, Sm TGR block -2% and HCMV inh -66*.

Screening results as filed in PubChem BioAssay.
